# Measurements published in PubChem BioAssay (NCI).
# The panel holds about 83,000 compounds, 20% with a hit somewhere; the sample as a whole holds those more often.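 Cell lines were cultured in 96-well plates, exposed to a single compound concentration, and assessed for percent growth 48 hours later.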 Active and inactive are the calls of the source.
# Test system: SK-MEL-2 melanoma
# Assay: NCI-60 one-dose screen, 48 h (100 = growth as untreated, 0 = no growth, -100 = all killed)
# Details: 10 µM unless noted
# Method: Growth inhibition of the SK-MEL-2 human tumor cell line is measured as a screen for anti-cancer activity. Cells are grown in 96 well plates and exposed to the test compound for 48 hours. Compounds are tested at a single concentration, which is 10^-5 M for most compounds. The reported endpoint is percent growth (GI% or GIPRCNT), where numbers from 0 - 100% represent growth inhibition, and numbers from -100% - 0 represent cell death. For example, a value of 40 represents 60% growth inhibition. A value of 0 means no net growth occurred over the course of the experiment. A value of -40 indicates 40% of cells at the beginning of the experiment died by the end of the experiment. A value of -100 means all cells are dead at the end of the experiment.
# NCI-60 Human Tumor Cell Lines Screen was performed using the standard one-dose NCI protocol, which is described in more detail at https://dtp.cancer.gov/discovery_development/nci-60/default.htm.
# Compounds with GIPRCNT values below 10 were considered active. Activity score was based on GIPRCNT using the following formula: […]
# Score is 0 for GIPRCNT values of 100 or above, 50 for GIPRCNT values of 0, and 100 for GIPRCNT values of -100.
row,SMILES,growth
1,CCOC(=O)C(O)C(O)(c1ccccc1)c1ccccc1 (stereo not given),102% (inactive)
2,CC(c1ccc(-n2cccn2)cc1)c1cnc(N2CCc3ccc(C(N)=O)cc3C2)s1 (stereo not given),51.7% (inactive)
3,COc1c(C)cnc(CSc2nc(-c3ccc(C)cc3)cn2-c2ccc(Cl)cc2)c1C,83% (inactive)
4,COc1ccc(-c2c(N)n[nH]c2-c2ccccc2O)cc1OC,88.2% (inactive)
5,C[C@@H]1C(=O)N(C[C@H](Cc2ccccc2)NC(=O)OCc2ccccc2)[C@]1(Cc1ccccc1)C(=O)OC(C)(C)C,76.8% (inactive)
6,C[C@H]1[C@H](C)CC[C@]2(C(=O)N3CCN(C)CC3)CC[C@]3(C)C(=CC[C@@H]4[C@@]5(C)C/C(=C/c6cccnc6)C(=O)C(C)(C)[C@@H]5CC[C@]43C)[C@H]12,-82.6% (active)
7,Cc1nc(Nc2ccc(NC(=S)Nc3ccccc3)cc2)nc2nc(Nc3cccc(Cl)c3)[nH]c(=O)c12,88.8% (inactive)
8,CCOC(=O)C1C(=O)C=C(c2cnccn2)CC1c1ccc(OC)c(OC)c1 (stereo not given),86.4% (inactive)
9,CC(=O)Nc1ccc(-c2cc3c(NCc4ccc(F)cc4)ncnc3s2)cc1,95.4% (inactive)
10,COc1cc(-c2ccc(N=Nc3c(O)c(C(=O)Nc4ccccc4OC)cc4ccccc34)c(OC)c2)ccc1N=Nc1c(O)c(C(=O)Nc2ccccc2OC)cc2ccccc12,101% (inactive)
11,CCCCCCCCN(CCCCCCCC)C(=N)c1ccnc2ccccc12,-44.2% (active)
12,Cc1nc(Nc2ccc(NC(=S)Nc3ccccc3)cc2)nc2nc(SCc3ccccc3)[nH]c(=O)c12,110% (inactive)
13,C=C(C=O)C1CCC2(C(=O)O)CCC3(C)C(CCC4C5(C)CCC(O)C(C)(C)C5CCC43C)C12 (stereo not given),30.1% (inactive)
14,Cc1c(C(=O)O)nnn1-c1nccs1,94.1% (inactive)
15,C[C@H]1[C@H]2C3=CC[C@@H]4[C@@]5(C)C/C(=C/c6ccncc6)C(=O)C(C)(C)[C@@H]5CC[C@@]4(C)[C@]3(C)CC[C@@]2(C(=O)N2CCN(C)CC2)CC[C@@H]1C,96.3% (inactive)
16,C=CCN1C(=O)[C@]2(SC1=S)[C@H](c1cccc(Cl)c1)CN(C)[C@]21C(=O)NC2C=CC(Cl)=C[C@H]21 (stereo not given in full),44.2% (inactive)
17,O=c1[nH]nc(-c2ccc(Cl)cc2)cc1Cc1ccccc1,101% (inactive)
18,Cc1cccc(-c2cc(O)c(C(=O)N3CCOCC3)s2)c1,28.5% (inactive)
19,CC(C)c1ccc(NC(=O)Cc2ccc(Nc3ncnc4cc(-c5cnn(CCN(C)C)c5)ccc34)cc2)cc1,65.7% [30 µM] (inactive)
20,O=C(/C=C/c1ccccc1)c1ccc2ccccc2c1,98.4% (inactive)

row,SMILES,growth
1,C#C[C@]1(O)CC[C@H]2[C@@H]3CC=C4c5sc(N=C(N)N)nc5CC[C@]4(C)[C@H]3CC[C@@]21C,-13.4% (active)
2,CCCCN1CCN(c2ccc3nc(-c4ccc5nc(-c6ccc(OCC)c(OCC)c6)[nH]c5c4)[nH]c3c2)CC1,13.1% (inactive)
3,CC(=O)c1ccc2c(c1)CCN2,104% (inactive)
4,CCn1nc(C#Cc2c(C)ccc3c(Nc4ccc(Cl)cc4)nccc23)c2c(N)ncnc21,-50.8% (active)
5,CCOC(=O)c1c2c(c(C)n1C)-c1nn(Cc3ccc(OC)cc3)cc1CC2,111% (inactive)
6,O=c1[nH]c(=O)n(C2CC(O)C(CO)O2)cc1CO (stereo not given),53.5% (inactive)
7,COc1cc2oc(-c3cccc(C(=O)Nc4ccc(C)cc4)c3)cc(=O)c2c(OC)c1OC,42.3% (inactive)
8,COc1ccc(-c2nc3sc4c(c3c(=O)[nH]2)CCCC4)c2ccccc12,29.4% (inactive)
9,COc1cc(/C=C/C(=O)c2cccc(-n3cc(-c4ccccc4)[nH]c3=O)c2)cc(OC)c1OC,-64.5% (active)
10,C(=C\c1nc2ccccc2[nH]1)/c1nc2ccccc2[nH]1,107% (inactive)
11,CCn1c(Sc2nnc(NC(=O)CSC(=S)N3CCCCC3)s2)nc2c1c(=O)n(C)c(=O)n2C,81.2% (inactive)
12,N#Cc1c(Oc2ccc([N+](=O)[O-])cc2)nc2sc3cc(Cl)ccc3n2c1=N,84.5% (inactive)
13,COc1cc2c(cc1OC)-c1ccc3cc4c(cc3c1N(CCN1CCCC1)C2)OCO4,57.9% (inactive)
14,O=C(O)c1ccccc1C(=O)Nc1ccc(Cl)cc1,102% (inactive)
15,O=C(/C=C/C12c3ccccc3C(c3ccccc31)C1C(=O)N(c3ccc(Cl)cc3)C(=O)C12)c1ccccn1 (stereo not given),-19.2% (active)
16,COC(=O)/C(=C\c1ccc(OC)cc1)C(=O)N1c2ccccc2Sc2ccccc21,35.5% (inactive)
17,N=C(N)c1ccc(-c2ccc(-c3ccc(Cl)cc3Cl)o2)cc1,105% (inactive)
18,N#C/C(=C\c1ccc(Br)cc1)n1nnc2cc(Cl)c(Cl)cc21,33.9% (inactive)
19,CCCCCCNc1cc(C)nc2ccc(OC)cc12,73.7% (inactive)
20,COc1cc(C2CC(c3ccc(Nc4nc(Nc5ccc(F)cc5)nc(Nc5ccc(Cl)cc5)n4)cc3)=NN2C(C)=O)cc(OC)c1OC (stereo not given),66% (inactive)
